Each structure is given as a SMILES string. “And” between values parts separate entries of the source, which are not always exact repeats. Equal entries are not always repeated. Inconclusive results are not listed. The source made the active and inactive calls. Calls come from the whole dose curve; as a rule, active = well fitted activation curve with a large enough effect; inconclusive = small, poorly fitted or top-dose-only effect; inactive = flat fitted curve, though single readings scatter.

The test can be described thus: Extended Characterization of HPGD Inhibitors: PGE2 Assay in A549 Cells. The following applies: PGE2 HTRF level, 16 h. The text has this:
The central role of HPGD is to inactivate prostaglandins such as prostaglandin E2 (PGE2) or prostaglandin D2 (PGD2). These prostaglandins are involved in a number of processes, including inflammation, differentiation, and cellular signaling, which makes HPGD an important target for pharmacological intervention. A number of prostaglandins of particular biological interest have been identified as substrates of HPGD. […] Over-production of PGE2 has been reported to promote tumor-associated neovascularization, cell proliferation, and tumor growth. […] In this orthogonal assay, we set out to measure if compounds were able to increase PGE2 production NIH Chemical Genomics Center [NCGC] NIH Molecular Libraries Probe Centers Network [MLPCN] MLPCN Grant: MH084681 Assay Submitter (PI): Structural Genomics Consortium
A549 cells, LNCaP cells or media were dispensed in 384-well plates (ProxiPlate-384 Plus, PerkinElmer, Shelton, CT) at 5,000 cells/9.9 uL/well using a CappAero384 multichannel pipette (Odense, Denmark). Separately on the plate, 10 uL of PGE2 calibration standards at a starting assay concentration of 5,000 pg/mL (1:2 dilution, 12-points, n = 1, prepared in media, Cisbio, Bedford, MA) were dispensed. Compounds (100 nL, final concentration range from 41.9 nM to 100 uM) were transferred using an ATS Acoustic Liquid Dispenser (EDC Biosystems, Fremont, CA). After being mixed using an automated liquid handler (CyBio, Jena, Germany), samples were incubated (37 deg C, 5% CO2, under a humidified atmosphere) for 16 hours. PGE2 labeled conjugates were added to each well, first 5 uL of PGE2-d2, followed by 5 uL of anti-PGE2-cryptate, centrifuged (1,500 rpm, 15 sec) and incubated (RT, protected from light) for 5 hours. Time-resolved fluorescence intensity (320 nm excitation, 615 and 665 nm emission) was measured using an Envision plate reader (PerkinElmer). Data was expressed as the ratio of 665 nm/615 nm emissions. Concentration (pg/mL) of samples were calculated from a 4-parameter logistic calibration curves of the PGE2 standards.
(In general: In TR-FRET formats the signal depends on donor and acceptor labels being close together.)
In the case of `CCOC(=O)c1ccc(-n2cnc3cc(C(=O)N4CCCCC4)ccc32)cc1`, the Potency was 1.87 µM (active).
As for `Cc1cc(-c2nnc3n2CCCCC3)c(C)n1-c1ccc(Br)cc1`, the figure is 0.59 µM (active); as for `CCCCn1cnc2cc(C(=O)N3CCCCC3)ccc21`, 2.96 µM (active).
As for `Brc1cnc2nc(SCc3ccncc3)[nH]c2c1`, the figure is 0.833 µM (active); as for `Cc1cc(-c2nnc3n2CCCCC3)c(C)n1-c1ccc(F)cc1`, 0.662 µM (active).
As for `Cc1cc(-c2nnc3n2CCCCC3)c(C)n1-c1ccccn1`, the figure is 26.4 µM (active); as for `Clc1cccc(CSc2nc3ncc(Br)cc3[nH]2)c1`, 0.296 µM (active).
Take `COc1ccccc1-n1cnc2cc(C(=O)N3CCCCC3)ccc21`: the Potency is 16.6 µM (active).
As for `Cc1cc(-c2nnc3n2CCCCC3)c(C)n1-c1ccccc1`, the figure is 372 nM (active) and 2.64 µM (active); as for `Brc1cnc2nc(SCc3ccccn3)[nH]c2c1`, 5.9 µM (active).
The same measure for `Cc1cc(-c2nnc3n2CCCCC3)c(C)n1-c1cccc(C#N)c1`: 2.64 µM (active); for `COc1ccc(-n2cnc3cc(C(=O)N4CCCCC4)ccc32)cc1`: 0.662 µM (active); for `Cc1cc(-c2nnc3n2CCCCC3)c(C)n1-c1cccc(Cl)c1`: 0.59 µM (active).
As for `Cc1cccc(-n2cnc3cc(C(=O)N4CCCC4)ccc32)c1`, the figure is 1.87 µM (active).
For the compound `CCCCC[C@H](O)/C=C/[C@H]1[C@H](O)CC(=O)[C@@H]1C/C=C\CCCC(=O)O`, the Potency is 0.148 µM (active).
The same measure for `Cc1cccc(-n2cnc3cc(C(=O)N4CCCCC4)ccc32)c1`: 0.469 µM (active); for `N#Cc1ccccc1CSc1nc2ncc(Br)cc2[nH]1`: 372 nM (active) and 7.43 µM (active) and 743 nM (active).
For the compound `CC(C)(C)c1cccc(-n2cnc3cc(C(=O)N4CCCCC4)ccc32)c1`, the Potency is 18.7 µM (active).
The same measure for `CN1CC[C@@H](c2c(O)cc(O)c3c(=O)cc(-c4ccccc4Cl)oc23)[C@@H](O)C1`: 3.32 µM (active); for `Cc1ccc(-n2c(C)cc(-c3nnc4n3CCCCC4)c2C)cc1`: 0.166 µM (active); for `O=[N+]([O-])c1ccc(CSc2nc3ncc(Br)cc3[nH]2)cc1`: 0.235 µM (active).
As for `Cc1cc(-c2nnc3n2CCCCC3)c(C)n1-c1ccc(C(F)(F)F)cc1`, the figure is 0.833 µM (active).
Turning to `O=[N+]([O-])c1cccc(CSc2nc3ncc(Br)cc3[nH]2)c1`, the Potency was 0.418 µM (active).
As for `Cc1cccc(-n2cnc3cc(C(=O)N4CCCCCC4)ccc32)c1`, the figure is 2.96 µM (active).
As for `COc1ccc(CSc2nc3ncc(Br)cc3[nH]2)cc1F`, the figure is 7.43 µM (active); as for `Cc1cccc(-n2cnc3cc(C(=O)N4CCCC(C(F)(F)F)C4)ccc32)c1` (stereo not given), 1.32 µM (active).
The same measure for `Cc1ccc(-n2cnc3cc(C(=O)N4CCCCC4)ccc32)cc1`: 0.469 µM (active).
For `CC(C)(C)n1cnc2cc(C(=O)N3CCCCC3)ccc21`, the Potency is 2.09 µM (active).
The same measure for `Cc1cc(-c2nnc3n2CCCCC3)c(C)n1-c1ccncc1`: 33.2 µM (active); for `Cc1cccc(-n2cnc3cc(C(=O)N4CCCC(C)(C)C4)ccc32)c1`: 0.743 µM (active).
The same measure for `O=C(c1ccc2c(c1)ncn2-c1cccc(C(F)(F)F)c1)N1CCCCC1`: 2.64 µM (active); for `Brc1cnc2nc(SCc3cccnc3)[nH]c2c1`: 8.33 µM (active).
On to `O=[N+]([O-])c1ccccc1CSc1nc2ncc(Br)cc2[nH]1`, for which the Potency is 0.148 µM (active).
As for `CC(C)(C)c1ccc(-n2cnc3cc(C(=O)N4CCCCC4)ccc32)cc1`, the figure is 20.9 µM (active).
As to `CC(C)c1cccc(-n2cnc3cc(C(=O)N4CCCCC4)ccc32)c1`, the Potency was 2.35 µM (active).
Take `Cc1cccc(-n2cnc3cc(C(=O)N4CCC(Br)CC4)ccc32)c1`: the Potency is 1.18 µM (active).
The same measure for `N#Cc1cccc(CSc2nc3ncc(Br)cc3[nH]2)c1`: 7.43 µM (active).
The same measure for `N#Cc1ccc(CSc2nc3ncc(Br)cc3[nH]2)cc1`: 0.332 µM (active).
The same measure for `Clc1ccc(CSc2nc3ncc(Br)cc3[nH]2)cc1`: 16.6 µM (active); for `c1ccc(-n2cc(-c3nnc4n3CCCCC4)c3ccccc32)cc1`: 1.66 µM (active).

These data come from PubChem BioAssay AID743167 (National Center for Advancing Translational Sciences (NCATS), 2013).
